Among the test systems are HCT-15 colon; HT29 colon; SNB-75 CNS; SNB-19 CNS; U251 CNS; PC-3 prostate; SK-MEL-5 melanoma; UACC-62 melanoma; LOX IMVI melanoma; SK-MEL-28 melanoma; SK-MEL-2 melanoma; EKVX NSCLC; SN12C renal; UO-31 renal; TK-10 renal; ACHN renal; CAKI-1 renal; A498 renal; CCRF-CEM leukemia; MOLT-4 leukemia.
Common to all, as to test: NCI-60 one-dose screen, 48 h (100 = growth as untreated, 0 = no growth, -100 = all killed)
What all share (details): 10 µM unless noted

Molecules are shown by their SMILES. Values joined by “and” are separate entries in the source; they are usually repeats but may differ in a detail not shown here. Identical values can stand only once. This is part of a sample that, as a whole, favours compounds with a hit. Of some 83,000 tested, about 20% had one in any assay.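 A percent growth of 40 corresponds to 60% growth inhibition; 0 means no net growth; -100 means all cells died. Active threshold: below 10.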 Active and inactive are the calls of the source.

As to `CC1=C(/C=C/C(C)=C/C=C/C(C)=C/C(=O)Nc2ccc(O)cc2)C(C)(C)CCC1`, the growth in the assay on HCT-15 colon is 57% (inactive); with HT29 colon, 34.6% (inactive); with SNB-75 CNS, 57.6% (inactive); in the assay on SNB-19 CNS, 80.2% (inactive); in the assay with U251 CNS, 66.8% (inactive); with PC-3 prostate, 52.2% (inactive). The growth in the assay with SK-MEL-5 melanoma was 43.9% (inactive); in the assay with UACC-62 melanoma it was 22% (inactive); with LOX IMVI melanoma, 2.64% (active); in the assay with SK-MEL-28 melanoma, 61.7% (inactive); with SK-MEL-2 melanoma it was 78.6% (inactive); with EKVX NSCLC, 64.7% (inactive). In addition, the growth in the assay on SN12C renal is 39.2% (inactive); in the assay with UO-31 renal it was -4.99% (active); in the assay with TK-10 renal, 103% (inactive); with ACHN renal, 52.2% (inactive); in the assay with CAKI-1 renal it was 47% (inactive); in the assay with A498 renal it was 71.4% (inactive). For the same molecule, the growth in the assay on CCRF-CEM leukemia is 19.5% (inactive); with MOLT-4 leukemia, 7.55% (active).
In the case of `CC(=O)Nc1cccc2c1CCCC2`, the growth with HCT-15 colon is 92.8% (inactive) and 96.5% (inactive); in the assay with HT29 colon, 92.8% (inactive) and 85.6% (inactive); in the assay with SNB-75 CNS, 85.4% (inactive) and 101% (inactive); in the assay with SNB-19 CNS, 103% (inactive) and 104% (inactive); in the assay on U251 CNS, 97.7% (inactive) and 95.7% (inactive); in the assay with PC-3 prostate, 87.8% (inactive) and 90.2% (inactive). In addition, the growth was 100% (inactive) with SK-MEL-5 melanoma; 107% (inactive) and 102% (inactive) with UACC-62 melanoma; 97.1% (inactive) and 93.6% (inactive) in the assay on LOX IMVI melanoma; 104% (inactive) and 107% (inactive) in the assay on SK-MEL-28 melanoma; 82.6% (inactive) and 75% (inactive) with SK-MEL-2 melanoma; 96.6% (inactive) and 94.7% (inactive) in the assay with EKVX NSCLC. The growth in the assay on SN12C renal is 103% (inactive) and 100% (inactive); in the assay on UO-31 renal it was 88.2% (inactive) and 91% (inactive); with TK-10 renal, 85.6% (inactive) and 83.7% (inactive); in the assay with ACHN renal, 102% (inactive) and 110% (inactive); in the assay with CAKI-1 renal, 95.1% (inactive); with A498 renal it was 97.8% (inactive) and 121% (inactive). Also, the growth in the assay with CCRF-CEM leukemia was 82.6% (inactive) and 100% (inactive); in the assay on MOLT-4 leukemia, 104% (inactive) and 102% (inactive).
On to `Cn1c(=O)n(-c2ccc(C(C)(C)C#N)cc2)c2c3cc(-c4cnc5ccccc5c4)ccc3ncc21`, for which the growth was 9.69% (active) and 14.5% (inactive) with HCT-15 colon; 4.74% (active) and -10.5% (active) in the assay with HT29 colon; -30.1% (active) and -24.4% (active) with SNB-75 CNS; 14.9% (inactive) and 14.7% (inactive) in the assay with SNB-19 CNS; 8.23% (active) and 8.1% (active) in the assay on U251 CNS; 13.2% (inactive) and -18% (active) with PC-3 prostate. The growth in the assay on SK-MEL-5 melanoma is -62.1% (active) and -89.1% (active); with UACC-62 melanoma it was -18.9% (active) and -20.3% (active); in the assay with LOX IMVI melanoma it was 1.14% (active) and 2.87% (active); with SK-MEL-28 melanoma, -1.82% (active) and 1.77% (active); with SK-MEL-2 melanoma it was -42.4% (active); in the assay on EKVX NSCLC it was 7.47% (active) and 2.62% (active). The growth with SN12C renal is 15.6% (inactive) and 17.1% (inactive); in the assay on UO-31 renal, -14.7% (active) and -16.6% (active); in the assay on TK-10 renal it was -27.5% (active) and -27.4% (active); with ACHN renal, 5.22% (active) and 9.17% (active); in the assay on CAKI-1 renal it was 5.77% (active) and -2.85% (active); in the assay with A498 renal it was -46.3% (active) and -44.5% (active). Moreover, the growth is 10.1% (inactive) in the assay with CCRF-CEM leukemia; -5.74% (active) and -20.5% (active) in the assay on MOLT-4 leukemia.
Take `CC(C)Cc1ccc(C(C)C(=O)NCc2ccc(Cn3c(=O)sn(CCCCl)c3=O)cc2)cc1` (stereo not given): the growth was 103% (inactive) and -35.9% (active) in the assay on HCT-15 colon; 104% (inactive) and -64% (active) in the assay on HT29 colon; 105% (inactive) and -18% (active) in the assay with SNB-75 CNS; 91.2% (inactive) and 49.8% (inactive) in the assay on SNB-19 CNS; 95.6% (inactive) and 7.88% (active) with U251 CNS; 91.9% (inactive) and -69.6% (active) with PC-3 prostate. Also, the growth was 91.8% (inactive) and -78.1% (active) in the assay with SK-MEL-5 melanoma; 92.6% (inactive) and -68.6% (active) in the assay on UACC-62 melanoma; 90.7% (inactive) and -93.1% (active) in the assay with LOX IMVI melanoma; 107% (inactive) and -71.8% (active) with SK-MEL-28 melanoma; 103% (inactive) and -3.28% (active) in the assay with SK-MEL-2 melanoma; 89.3% (inactive) and -64.7% (active) in the assay on EKVX NSCLC. The growth in the assay with SN12C renal was 98.7% (inactive) and -60.5% (active); with UO-31 renal it was 77% (inactive) and -100% (active); with TK-10 renal, 88% (inactive) and -91.9% (active); in the assay with ACHN renal, 97.3% (inactive) and -100% (active); in the assay on CAKI-1 renal, 87.1% (inactive) and -86.6% (active); in the assay with A498 renal it was 87.8% (inactive) and 55.6% (inactive). In addition, the growth with CCRF-CEM leukemia was 53.4% (inactive) and 3.84% (active); in the assay on MOLT-4 leukemia, 90.4% (inactive) and 0.866% (active).

Source of the values: PubChem BioAssay (NCI).
